Among the data in PubChem BioAssay AID1645838 (ICCB-Longwood Screening Facility, Harvard Medical School, 2021) are z-score, cell count and outcome values, retold here.

This test can be described thus: modulators of mitochondrial supercomplex assembly, cell-based, luminescence, Hoechst nuclei count (AID 1645838).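 On all read-outs here: control cybrid cells.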 The following applies: Cells, luminescence/Hoechst cell count ratio, supercomplex reporter; for z-score: stronger effect = higher value; for cell count: measured here: cell number, Hoechst nuclei count.
[1] abbreviates: library stock concentration (final well concentration not given) 46 uM.
The mark [2] stands for this setting: library stock concentration (final well concentration not given) 278 uM.
The mark [3] stands for this setting: library stock concentration (final well concentration not given) 1.67 mM.
Setting [4] is: library stock concentration (final well concentration not given) 10 mM.
Where [5] appears, read: library stock concentration (final well concentration not given) 80 uM.
The mark [6] stands for this setting: library stock concentration (final well concentration not given) 400 uM.
[7] abbreviates: library stock concentration (final well concentration not given) 2 mM.

“And” between values parts separate entries of the source, which are not always exact repeats. Equal values may be shown once. The campaign covered roughly 2,000 compounds. About 100 (5%) were called active. The sample holds actives, similar compounds and a random draw of the others, so the mix is not that of the screen. No stated cut-off is given here; in the data, active means z-score above about 2; inactive means the rest. Where a structure was tested more than once in an assay, its records may differ in their call.

Consider `CCCCC/C=C\C/C=C\CCCCCCCC(=O)O[C@H](COC(=O)CCCCCCCCCCCCCCC)COP(=O)(O)OCCN`, for which the z-score was -0.42 (inactive) and the cell count was found to be 5090.
The matching figures for `CC(C)(C)OC(=O)Nc1ccc(-c2cc(C(=O)NCCCCCCC(=O)NO)no2)cc1`: 4.81 (active) and 3910.
`CC(C)(C)CC1NC(C(=O)NC2CCC(O)CC2)C(c2cccc(Cl)c2F)[C@]12C(=O)Nc1cc(Cl)ccc12` (some centres not stated): the z-score is, setting by setting: under setting [1], -0.637 (inactive); under setting [2], -0.742 (inactive); under setting [3], -0.98 (inactive); under setting [4], -1.86 (inactive). Also, the cell count by setting is: under setting [1], 7790; under setting [2], 7430; under setting [3], 8360; under setting [4], 7510.
As to `CC(C)(C)C(O)C=Cc1ccc2c(c1)OCO2` (configuration not stated), the z-score runs as follows: under setting [5], 0.0878 (inactive); under setting [6], 0.509 (inactive); under setting [7], 0.124 (inactive); under setting [4], 0.138 (inactive). In addition, the cell count runs as follows: under setting [5], 5100; under setting [6], 4800; under setting [7], 5050; under setting [4], 5260.
With `CN1CCN(CCOc2cc(OC3CCOCC3)c3c(Nc4c(Cl)ccc5c4OCO5)ncnc3c2)CC1`, the outcome (library stock 10 mM) is “inactive; censored for cell count”. The z-score by setting is: under setting [5], 0.0594 (inactive) and -0.195 (inactive); under setting [6], 0.376 (inactive) and 0.19 (inactive); under setting [7], 1.62 (inactive) and 2.74 (active). Besides, the cell count was 4300 and 6110 under setting [5]; 4050 and 5610 under setting [6]; 3190 and 3140 under setting [7].
As to `O=C1C(c2ccccc2)N(c2ccc(Br)cc2)C(=O)N1c1ccc(Br)cc1` (configuration not stated), the z-score was -0.397 (inactive) and the cell count was 4960.
For `CC#CCC(C)C(O)C=CC1C(O)C[C@@H]2CC(=CCCCC(=O)O)C[C@@H]12` (some centres not stated), the z-score is -0.0626 (inactive) under setting [5], -0.295 (inactive) under setting [6], 0.193 (inactive) under setting [7] and 0.43 (inactive) under setting [4]. The cell count by setting is: under setting [5], 5530; under setting [6], 5750; under setting [7], 5230; under setting [4], 4650.
In the case of `COc1cccc(-c2cn(-c3ccc(CCN4CCC(O)CC4)cc3)c3ncnc(N)c23)c1`, the z-score is -0.0662 (inactive) under setting [1], -0.203 (inactive) under setting [2], 0.503 (inactive) under setting [3] and 6.01 (active) under setting [4]. Further, the cell count stood at 6890 under setting [1], 6710 under setting [2], 6410 under setting [3] and 2860 under setting [4].
For the molecule `Nc1ncnc2c1c(-c1ccc(Oc3ccccc3)cc1)cn2C1CCCC1`, the z-score runs as follows: under setting [5], 0.00446 (inactive); under setting [6], 0.328 (inactive); under setting [7], 0.396 (inactive); under setting [4], 0.246 (inactive). Besides, the cell count stood at 4810 under setting [5], 4230 under setting [6], 4080 under setting [7] and 3660 under setting [4].
Take `Cn1cc(-c2ccc3c(c2)CCN3C(=O)Cc2cccc(C(F)(F)F)c2)c2c(N)ncnc21`: the z-score reads like this: under setting [1], -0.404 (inactive); under setting [2], -0.312 (inactive); under setting [3], -0.398 (inactive); under setting [4], 0.717 (inactive). The cell count stood at 6450 under setting [1], 6260 under setting [2], 6230 under setting [3] and 4040 under setting [4].
For `CCCCCC(O)CCC1C(O)C[C@H]2Cc3c(cccc3OCC(=O)O)C[C@@H]12` (some centres not stated), the z-score is, setting by setting: under setting [5], -0.232 (inactive); under setting [6], -0.452 (inactive); under setting [7], -0.204 (inactive); under setting [4], -0.825 (inactive). Besides, the cell count by setting is: under setting [5], 6220; under setting [6], 5860; under setting [7], 5910; under setting [4], 6040.
On to `CCCCC/C=C\C/C=C\CCCCCCCC(=O)OCC(COC(=O)CCCCCCCCCCCCCCC)OC(=O)CCCCCCC/C=C\CCCCCCCC` (configuration not stated), for which the z-score is 0.273 (inactive) and the cell count was determined as 5490.
Regarding `COC(=O)C(NC(=O)c1cc(-c2ccccc2)nc2ccccc12)c1ccccc1` (configuration not stated), the z-score is -0.299 (inactive) under setting [1], -0.209 (inactive) under setting [2], -0.176 (inactive) under setting [3] and -0.0618 (inactive) under setting [4]. The cell count under setting [1] is 6610, the cell count under setting [2] was found to be 6570, the cell count under setting [3] worked out at 6890 and the cell count under setting [4] stood at 6540.
`O=C(Nc1nnc(-c2ccco2)o1)c1cc(-c2ccccc2)nc2ccccc12`: the z-score under setting [1] was 0.451 (inactive), the z-score under setting [2] is 0.815 (inactive), the z-score under setting [3] is 0.151 (inactive) and the z-score under setting [4] was 2.24 (active). In addition, the cell count amounted to 6600 under setting [1], 6010 under setting [2], 6640 under setting [3] and 4920 under setting [4].
Turning to `CCCC(=O)Nc1nc(-c2ccccc2)cc(-c2ccccc2)n1`, the z-score by setting is: under setting [5], -0.0977 (inactive); under setting [6], 0.0694 (inactive); under setting [7], -0.49 (inactive); under setting [4], -0.335 (inactive). The cell count was 5390 under setting [5], 5300 under setting [6], 4980 under setting [7] and 5140 under setting [4].
On to `CCCC/C=C/C=C/C=C\CCCCCCCC(=O)OC`, for which the z-score was 0.121 (inactive) and the cell count was determined as 4950.
The matching figures for `O=C(O)CCC/C=C\C[C@@H]1C(=O)C[C@@H](O)[C@@H]1/C=C/[C@@H](O)CCc1ccccc1`: 0.113 (inactive) and 5100.
As to `O=C1C(Cc2ccc(O)cc2)N2C(=O)CCN(C(=O)NCc3ccccc3)C2CN1Cc1cccc2ccccc12` (configuration not stated), the z-score is -0.329 (inactive) under setting [1], -0.452 (inactive) under setting [2], -1.5 (inactive) under setting [3] and -0.675 (inactive) under setting [4]. In addition, the cell count turned out to be 7210 under setting [1], 7220 under setting [2], 7090 under setting [3] and 4220 under setting [4].
Regarding `CN(C)CCC1(c2ccc(Cl)cc2)Cc2ccccc2C(=O)O1` (configuration not stated), the z-score under setting [1] was -0.548 (inactive), the z-score under setting [2] was -0.51 (inactive), the z-score under setting [3] is -0.496 (inactive) and the z-score under setting [4] was 0.011 (inactive). Also, the cell count under setting [1] was 6980, the cell count under setting [2] is 6360, the cell count under setting [3] was 6480 and the cell count under setting [4] was 6170.
`C=C(C)[C@@H]1CCC(C)=C[C@H]1c1c(O)cc(C)cc1O`: the z-score is -0.799 (inactive) and the cell count was 5690.
The matching figures for `Nc1nc2c([nH]c(=O)n2[C@@H]2O[C@H](CO)[C@@H](O)[C@H]2O)c(=O)[nH]1`: -0.949 (inactive) and 5870.
Turning to `COc1cc(NC(=O)c2ccc(-c3ccc(Cl)cc3)o2)cc(OC)c1`, the z-score under setting [1] was -0.316 (inactive), the z-score under setting [2] is 0.0249 (inactive), the z-score under setting [3] is -0.417 (inactive) and the z-score under setting [4] was -1 (inactive). Besides, the cell count was 6650 under setting [1], 6230 under setting [2], 6670 under setting [3] and 6710 under setting [4].
